Data taken from PubChem BioAssay (NCI).
About 79,000 compounds went through this panel and 15% of them were active in at least one assay; those are over-represented in the sample as a whole. Values without a mark were called inactive. Activity calls are given as the source filed them. Cut-off read from the data, not from the text of the source: active = growth inhibition above about 70%; inactive = the rest.

Assay: NCI Yeast Anticancer Drug Screen. Data for the bub3 strain (AID 167)
Settings: S. cerevisiae bub3 mutant strain, at 33.0 µM, stronger effect = higher value
Method in brief: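 Part of a panel of yeast mutants defective in DNA damage repair or cell cycle regulation. Each strain is grown with compound, and inhibition is calculated relative to solvent-treated cultures.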

SMILES | growth inhibition
CC(CN(C)C)C(=O)/C=C/c1ccc(Cl)c(Cl)c1 (configuration not stated) | 69%
CCCCCCNCCCNc1c2cc(OC)ccc2nc2cccc([N+](=O)[O-])c12 | 34%
NC(=S)N1N=C2c3ccccc3CC[C@H]2[C@@H]1c1ccc(Cl)cc1 | 46%
C/C(=N/NC(=S)Nc1ccccc1C)c1ccccn1 | -2%
O=C1/C(=C/c2ccc(Cl)c(Cl)c2)CNC/C1=C\c1ccc(Cl)c(Cl)c1 | 69%
CC(C)OP(=O)(OC(C)C)C(=NCCO)NNc1ccc([N+](=O)[O-])cc1 | 94% (active)
N#CCC(=O)N/N=C(\c1ccccc1)C(c1ccccc1)C1(O)C(=O)Nc2c(Cl)ccc(Cl)c21 (configuration not stated) | 15%
CC(C)(CN1CCCCC1)C(=O)CC(SCCS(=O)(=O)O)c1ccccc1 (configuration not stated) | 5%
COC1=CCC23C(=O)C=CC(=O)C2(C1)C(=O)c1ccccc1C3=O (configuration not stated) | 15%
CCCCN(CCCC)c1ccc(N=Nc2ccc(S(=O)(=O)O)cc2)cc1 | 94% (active)
c1ccc2nc3c(nc2c1)sc1ccccc13 | 47%
O=C1c2ccccc2-c2ccc(N=Cc3ccccc3)cc21 | 9%
CNC(=S)N/N=C(/C)CCC/C(C)=N/NC(=S)NC | 73% (active)
Nc1ccc(/C=C/c2ccc3cccnc3c2)cc1 | 94% (active)
COc1ccc2c3c1OC(C)C31CC(=O)CCC1CC2 (configuration not stated) | 0%
CCOC(=O)Nc1ccc(C)c(NC(=O)OCC)c1 | 13%
CCN(CC)CCNc1ccc2nc(C)n3c4ccc(OC)cc4c(=O)c1c23 | 16%
